# Source: PubChem BioAssay (EPA / NIEHS)
# Results filed as inconclusive are left out. Activity calls are given as the source filed them. Rule for the calls, unless noted: active = hit-call score of the fitted dose curve at least 0.9, where 1 is the maximum; inconclusive = response in the unintended direction; inactive = score below 0.9.
# Legend:
# [1] = CCTE_Shafer_MEA_acute_LDH: CCTE's Lactate Dehydrogenase Assay for Cytotoxicity in the Neural Acute Assay, Shafer Lab (AID 2284086);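 note: active means LDH release rises above DMSO vehicle level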
# Method in brief: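 Released lactate dehydrogenase, read at 490 nm, indicated cytotoxicity after acute 40-min compound treatment of rat cortical neuron networks grown on 48-well MEA plates.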
# DIO2 (gene 1734) = assay: CCTE_GLTED_hDIO2: CCTE's human Deiodinase 2 (DIO2) Inhibition Assay, Great Lakes Toxicology and Ecology Division (GLTED) Lab (AID 2284050)
# Method in brief: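 In this cell-free test, chemicals are exposed to human deiodinase type 2 for 3 hours. Released iodide is determined spectrophotometrically via the Sandell-Kolthoff method, and signal loss relative to DMSO is fitted.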
# DIO3 (gene 1735) = assay: CCTE_GLTED_hDIO3: CCTE's human Deiodinase 3 (DIO3) Inhibition Assay, Great Lakes Toxicology and Ecology Division (GLTED) Lab (AID 2284055);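 note: potency is for inhibition seen as loss of released iodide signal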
# Method in brief: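 Enzyme activity is tracked as iodide release from substrate by recombinant human DIO3 over 3 h with chemical present. A second Sandell-Kolthoff step converts iodide to an absorbance signal, fitted relative to DMSO.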
# [2] = CCTE_Shafer_MEA_acute_AB: CCTE's Alamar Blue Assay for Cytotoxicity in the Neural Acute Assay, Shafer Lab (AID 2284069);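 note: active compounds lower the viability signal compared with DMSO wells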
# Method in brief: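 Primary rat cortical neurons on MEA plates, exposed acutely after baseline recording on day 13 or 15 post-plating. Viability by CellTiter Blue resazurin reduction (1:6 reagent dilution), fluorescence 544/590 nm; loss of signal versus DMSO.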
# [3] = CCTE_Shafer_MEA_dev_network_spike_number: CCTE's Neural Network Formation Assay for Number of Network Spikes, Shafer Lab (AID 2284048; active = hit-call score of the fitted dose curve at least 0.9, where 1 is the maximum; inactive = score below 0.9;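 note: synchronized bursts across electrodes counted on days 5 7 9 12 and integrated as AUC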;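 for AC50: fit as a loss of signal meaning fewer network spikes than DMSO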)
# Method in brief: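 Primary rat cortical neurons on PEI/laminin 48-well MEA plates, dosed from plating day 0 for 12 days, renewed at DIV 5 and 9. Network spike counts recorded DIV 5, 7, 9, 12, collapsed as trapezoidal AUC; DMSO baseline.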
# [4] = CCTE_Shafer_MEA_dev_network_spike_peak: CCTE's Neural Network Formation Assay for Mean Number of Electrodes in Network Spike, Shafer Lab (AID 2284049; active = hit-call score of the fitted dose curve at least 0.9, where 1 is the maximum; inactive = score below 0.9;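 for AC50: fitted for loss of signal meaning fewer electrodes in network spikes than DMSO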)
# Method in brief: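 Network-spike peak electrode count from recordings on days 5, 7, 9 and 12 was combined as trapezoidal area under the curve. Rat cortical cultures were treated continuously from plating, with compound renewed at each feed (DIV 5, 9); fits versus DMSO.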
# [5] = CCTE_Shafer_MEA_dev_spike_duration_mean: CCTE's Neural Network Formation Assay for Mean Spike Duration, Shafer Lab (AID 2284051; active = hit-call score of the fitted dose curve at least 0.9, where 1 is the maximum; inactive = score below 0.9;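 note: mean network spike duration pooled as area under curve over DIV 5 to 12 recordings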;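 for AC50: potency for a decrease in mean network spike duration versus DMSO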)
# Method in brief: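 Primary rat cortical neurons on 16-electrode MEA wells (PEI-coated, laminin in plating drop), exposed from plating through DIV 12 with compound renewed at DIV 5 and 9. Mean network-spike duration recorded DIV 5, 7, 9, 12; trapezoidal AUC across days, DMSO baseline.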
# [6] = CCTE_Shafer_MEA_dev_network_spike_duration_std: CCTE's Neural Network Formation Assay for Standard Deviation of Network Spike Duration, Shafer Lab (AID 2284052; active = hit-call score of the fitted dose curve at least 0.9, where 1 is the maximum; inactive = score below 0.9;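 note: area under curve of spike duration SD across recording days 5 to 12; hits are decreases in network spike duration SD versus DMSO vehicle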)
# Method in brief: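 Primary rat cortical neurons on PEI-coated 16-electrode MEA wells, exposed from plating day 0 through day 12 with compound renewed at DIV 5 and 9. Network spike duration SD recorded on days 5, 7, 9, 12, collapsed as trapezoidal AUC; loss-of-signal fit versus DMSO.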
# [7] = CCTE_Shafer_MEA_dev_per_network_spike_spike_number_mean: CCTE's Neural Network Formation Assay for Mean Number of Spikes in a Network Spike, Shafer Lab (AID 2284053; active = hit-call score of the fitted dose curve at least 0.9, where 1 is the maximum; inactive = score below 0.9;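 for AC50: fitted as decrease in spikes per network spike relative to DMSO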)
# Method in brief: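 Primary rat cortical neurons on 48-well, 16-electrode MEA plates were exposed from plating to DIV 12, with dosing renewed on DIV 5 and 9. Spikes per network spike (0.05 s peak window) were recorded on DIV 5, 7, 9 and 12 and collapsed as trapezoidal AUC versus DMSO.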
# [8] = CCTE_Shafer_MEA_dev_per_network_spike_spike_percent: CCTE's Neural Network Formation Assay for Percent of Spikes in a Network Spike, Shafer Lab (AID 2284054; active = hit-call score of the fitted dose curve at least 0.9, where 1 is the maximum; inactive = score below 0.9)
# Method in brief: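 Rat primary cortical neurons were grown on 48-well MEA plates (16 electrodes/well), exposed from plating day 0 through day 12, with treatment renewed on DIV 5 and 9. Percent of spikes within 0.05 s network-spike peaks was measured, summarised as AUC across days 5, 7, 9, 12.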
# [9] = CCTE_Shafer_MEA_dev_LDH: CCTE's Lactate Dehydrogenase Assay for Cytotoxicity in the Neural Network Formation Assay, Shafer Lab (AID 2284068);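 note: exposure for twelve days from plating with re-dosing on DIV 5 and 9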
# Method in brief: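 Primary rat cortical neurons were plated on PEI/laminin MEA plates and exposed from day 0 for twelve days, with compound renewed at DIV 5 and 9. Cytotoxicity was determined by spectrophotometric LDH assay relative to DMSO.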
# [10] = CCTE_Shafer_MEA_dev_AB: CCTE's Alamar Blue Assay for Cytotoxicity in the Neural Network Formation Assay, Shafer Lab (AID 2284083);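 note: twelve days of exposure from plating with re-dosing on DIV 5 and 9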
# Method in brief: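 Primary rat cortical neurons on PEI-coated 48-well MEA plates, 1.5 x 10^5 cells/well in laminin drop; compound exposure from day 0 of plating for twelve days, renewed at medium changes on DIV 5 and 9. Viability read as resazurin reduction by fluorescence, relative to DMSO.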
# [11] = CCTE_Shafer_MEA_dev_mutual_information_norm: CCTE's Neural Network Formation Assay for Mutual Information Normalization, Shafer Lab (AID 2284091; active = hit-call score of the fitted dose curve at least 0.9, where 1 is the maximum; inactive = score below 0.9;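 for AC50: mutual information between electrodes summarised as area under curve across four recording days; potency is for a decrease in mutual information relative to DMSO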)
# Method in brief: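 Primary rat cortical neurons on PEI-coated 48-well MEA plates, 1.5 x 10^5 cells/well, exposed from day 0 through day 12 with re-dosing at DIV 5 and 9. Mutual information between electrodes recorded days 5, 7, 9, 12; trapezoidal AUC, loss-of-signal fit versus DMSO.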
# [12] = CCTE_Shafer_MEA_dev_correlation_coefficient_mean: CCTE's Neural Network Formation Assay for Mean Correlation Coefficient, Shafer Lab (AID 2284093; active = hit-call score of the fitted dose curve at least 0.9, where 1 is the maximum; inactive = score below 0.9;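 for AC50: well mean pairwise spike train correlation integrated as AUC over recording days 5 to 12; potency fitted for loss of correlation relative to DMSO vehicle wells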)
# Method in brief: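 Spontaneous activity recorded on days 5, 7, 9 and 12 post-plating; pairwise spike correlations are averaged across active electrodes and collapsed to an area-under-curve. Rat cortical cultures are dosed from plating through 12 days, with compound renewed at media changes.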
# [13] = IUF_NPC1b_proliferation_BrdU_72hr: Leibniz Research Institute for Environmental Medicine (IUF) 72-hour Neural Progenitor Cell Bromodeoxyuridine (BrdU) Proliferation Assay (NPC1b) (AID 2284207; active = hit-call score of the fitted dose curve at least 0.9, where 1 is the maximum; inactive = score below 0.9)
# Method in brief: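 BrdU luminescence ELISA quantified DNA synthesis over the last 16 h of a 72 h exposure, fitted against DMSO. Primary hNPC spheres from gestational week 16-19 cortex grown with EGF/FGF at 37C, pH 7.2-7.6.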
# [14] = IUF_NPC1a_proliferation_area_72hr: Leibniz Research Institute for Environmental Medicine (IUF) 72-hour Neural Progenitor Cell Proliferation Area Assay (NPC1a) (AID 2284208; active = hit-call score of the fitted dose curve at least 0.9, where 1 is the maximum; inactive = score below 0.9)
# Method in brief: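 Measured in 3D suspension: each well held one primary hNPC sphere grown with EGF and FGF at pH 7.2-7.6. Compound stayed on for 72 h, then area was imaged; spheres lacking growth factors defined reduced proliferation.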
# [15] = IUF_NPC1_viability_72hr: Viability Assessment at 72 hours in the Leibniz Research Institute for Environmental Medicine (IUF) Neural Progenitor Cell Proliferation Assay (NPC1) (AID 2284209; active = hit-call score of the fitted dose curve at least 0.9, where 1 is the maximum; inactive = score below 0.9)
# Method in brief: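 Each well receives one 0.3 mm progenitor sphere from fetal brain cortex; test chemical is added at plating and left three days. Viability comes from alamar blue fluorescence, multiplexed with LDH and BrdU readouts in the same well.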
# [16] = CCTE_Mundy_HCI_Cortical_Synap_Neur_Matur_NeuriteSpotCountPerNeuriteLength: CCTE's Synaptogenesis and Neurite Maturation Assay in rat cortical cells for Neurite Spot Count per Neurite Length, Mundy Lab (AID 2284210; active = hit-call score of the fitted dose curve at least 0.9, where 1 is the maximum; inactive = score below 0.9)
# Method in brief: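 Rat primary cortical cultures, AraC added at DIV 5 to suppress glia; chemical exposure from DIV 7 to DIV 12. Fixed cells stained for MAP2 and synaptophysin plus Hoechst; synaptophysin puncta per neurite length quantified by high-content imaging, relative to DMSO.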
# [17] = CCTE_Mundy_HCI_Cortical_Synap_Neur_Matur_BPCount: CCTE's Synaptogenesis and Neurite Maturation Assay in rat cortical cells for Branch Point Count, Mundy Lab (AID 2284211; active = hit-call score of the fitted dose curve at least 0.9, where 1 is the maximum; inactive = score below 0.9)
# Method in brief: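 Branch point number is quantified by automated imaging of fluorescently labelled neurites and synapses in rat primary cortical neurons exposed from DIV 7 to DIV 12. Activity is analysed relative to DMSO negative control.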
# [18] = CCTE_Mundy_HCI_Cortical_NOG_NeuriteCount: CCTE's Neurite Outgrowth Assay in rat cortical cells for Neurite Count, Mundy Lab (AID 2284212; active = hit-call score of the fitted dose curve at least 0.9, where 1 is the maximum; inactive = score below 0.9;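 note: cells fixed about two days after chemical exposure began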)
# Method in brief: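 Neurite number per cell from high-content imaging of betaIII-tubulin immunostaining, with Hoechst nuclear counterstain.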
compound,measurement,setting,value
CC[Si](OC(C)=O)(OC(C)=O)OC(C)=O,outcome,[1],inactive
CCCCCCCCCCCCCCCC(=O)OC[C@H](O)[C@H]1OC(=O)C(O)=C1O,AC50,DIO2 (gene 1734),27.5 µM (active)
same,AC50,DIO3 (gene 1735),4.09 µM (active)
OC1OC[C@@H](O)[C@H](O)[C@H]1O (stereo partly drawn),outcome,[1],inactive
OC[C@H]1O[C@H](O[C@]2(CCl)O[C@H](CCl)[C@@H](O)[C@@H]2O)[C@H](O)[C@@H](O)[C@H]1Cl,outcome,[2],inactive
same,outcome,[1],inactive
CCCCCCCCCCCCCC(=O)O,AC50,DIO2 (gene 1734),100 µM (active)
same,AC50,DIO3 (gene 1735),156 µM (active)
C=CCOC(=O)CCC1CCCCC1,outcome,[1],inactive
COc1cc(C=O)ccc1OC(=O)C(C)C,outcome,[1],inactive
C[C@H]1C[C@@H]2[C@H]([C@@H](O)C[C@@]3(C)[C@H]2CC[C@]3(O)C(=O)CO)[C@@]2(C)C=CC(=O)C=C12,outcome,[2],inactive
same,outcome,[1],inactive
CC(C)=CCCC(C)=CCCC(C)=CCO,AC50,DIO2 (gene 1734),28.5 µM (active)
same,AC50,DIO3 (gene 1735),17.9 µM (active)
CCC(=O)/C=C/C1C(C)=CCCC1(C)C (stereo not drawn),AC50,DIO2 (gene 1734),93.1 µM (active)
same,AC50,DIO3 (gene 1735),56.6 µM (active)
CN(C)C(=N)N=C(N)N,outcome,[3],inactive
same,outcome,[4],inactive
same,outcome,[5],inactive
same,outcome,[6],inactive
same,outcome,[7],inactive
same,outcome,[8],inactive
same,outcome,[9],inactive
same,outcome,[10],inactive
same,outcome,[1],inactive
same,outcome,[11],inactive
same,outcome,[12],inactive
same,outcome,[13],inactive
same,outcome,[14],inactive
same,outcome,[15],inactive
same,outcome,[16],inactive
same,AC50,[17],18.1 µM (active)
same,outcome,[18],inactive
CC(C)(COC(=O)c1ccccc1)COC(=O)c1ccccc1,outcome,[2],inactive
same,outcome,[1],inactive
O=C(Oc1ccccc1)c1ccc(O)cc1,AC50,DIO2 (gene 1734),72.2 µM (active)
same,AC50,DIO3 (gene 1735),52.9 µM (active)
CCC(=O)OCc1ccccc1,outcome,[1],inactive
CC(=O)[C@H]1CC[C@H]2[C@@H]3CC=C4C[C@@H](O)CC[C@]4(C)[C@H]3CC[C@]12C,outcome,[1],inactive
N#Cc1ccc(CC(=NNC(=O)Nc2ccc(OC(F)(F)F)cc2)c2cccc(C(F)(F)F)c2)cc1,AC50,[3],0.763 µM (active)
same,AC50,[4],1.12 µM (active)
same,AC50,[5],0.685 µM (active)
same,AC50,[6],0.525 µM (active)
same,AC50,[7],1.08 µM (active)
same,outcome,[8],inactive
same,AC50,[9],15 µM (active)
same,outcome,[10],inactive
same,AC50,[11],0.672 µM (active)
same,AC50,[12],2.8 µM (active)
same,outcome,[13],inactive
same,outcome,[14],inactive
same,outcome,[15],inactive
same,outcome,[16],inactive
same,outcome,[17],inactive
same,outcome,[18],inactive
c1ccc2c(c1)c1cccc3ccc4cccc2c4c31,outcome,[3],inactive
same,outcome,[4],inactive
same,outcome,[5],inactive
same,outcome,[6],inactive
same,outcome,[7],inactive
same,outcome,[8],inactive
same,outcome,[9],inactive
same,outcome,[10],inactive
same,outcome,[11],inactive
same,outcome,[12],inactive
CCCCCCCCC=O,outcome,[2],inactive
same,outcome,[1],inactive
C=C[Si](OCC)(OCC)OCC,outcome,[2],inactive
same,outcome,[1],inactive
O=Nc1ccc(Nc2ccccc2)cc1,AC50,DIO2 (gene 1734),64.2 µM (active)
same,AC50,DIO3 (gene 1735),55.1 µM (active)
NCCNCCN,outcome,[2],inactive
same,outcome,[1],inactive
Cc1cc(C2(c3cc(C)c(O)cc3C)OS(=O)(=O)c3ccccc32)c(C)cc1O,outcome,[2],inactive
same,outcome,[1],inactive
CCCCCCCCCCCCN,outcome,DIO2 (gene 1734),inactive
same,AC50,DIO3 (gene 1735),141 µM (active)
CC(=O)OCCC(C)CC(C)(C)C (stereo not drawn),outcome,[1],inactive
